{"source": "PubChem BioAssay AID1508636", "about": "(National Center for Advancing Translational Sciences (NCATS), 2021)", "target": "ATP-dependent translocase ABCB1 (Homo sapiens) (UniProt P08183)", "sequence (P08183 whole entry, looked up)": "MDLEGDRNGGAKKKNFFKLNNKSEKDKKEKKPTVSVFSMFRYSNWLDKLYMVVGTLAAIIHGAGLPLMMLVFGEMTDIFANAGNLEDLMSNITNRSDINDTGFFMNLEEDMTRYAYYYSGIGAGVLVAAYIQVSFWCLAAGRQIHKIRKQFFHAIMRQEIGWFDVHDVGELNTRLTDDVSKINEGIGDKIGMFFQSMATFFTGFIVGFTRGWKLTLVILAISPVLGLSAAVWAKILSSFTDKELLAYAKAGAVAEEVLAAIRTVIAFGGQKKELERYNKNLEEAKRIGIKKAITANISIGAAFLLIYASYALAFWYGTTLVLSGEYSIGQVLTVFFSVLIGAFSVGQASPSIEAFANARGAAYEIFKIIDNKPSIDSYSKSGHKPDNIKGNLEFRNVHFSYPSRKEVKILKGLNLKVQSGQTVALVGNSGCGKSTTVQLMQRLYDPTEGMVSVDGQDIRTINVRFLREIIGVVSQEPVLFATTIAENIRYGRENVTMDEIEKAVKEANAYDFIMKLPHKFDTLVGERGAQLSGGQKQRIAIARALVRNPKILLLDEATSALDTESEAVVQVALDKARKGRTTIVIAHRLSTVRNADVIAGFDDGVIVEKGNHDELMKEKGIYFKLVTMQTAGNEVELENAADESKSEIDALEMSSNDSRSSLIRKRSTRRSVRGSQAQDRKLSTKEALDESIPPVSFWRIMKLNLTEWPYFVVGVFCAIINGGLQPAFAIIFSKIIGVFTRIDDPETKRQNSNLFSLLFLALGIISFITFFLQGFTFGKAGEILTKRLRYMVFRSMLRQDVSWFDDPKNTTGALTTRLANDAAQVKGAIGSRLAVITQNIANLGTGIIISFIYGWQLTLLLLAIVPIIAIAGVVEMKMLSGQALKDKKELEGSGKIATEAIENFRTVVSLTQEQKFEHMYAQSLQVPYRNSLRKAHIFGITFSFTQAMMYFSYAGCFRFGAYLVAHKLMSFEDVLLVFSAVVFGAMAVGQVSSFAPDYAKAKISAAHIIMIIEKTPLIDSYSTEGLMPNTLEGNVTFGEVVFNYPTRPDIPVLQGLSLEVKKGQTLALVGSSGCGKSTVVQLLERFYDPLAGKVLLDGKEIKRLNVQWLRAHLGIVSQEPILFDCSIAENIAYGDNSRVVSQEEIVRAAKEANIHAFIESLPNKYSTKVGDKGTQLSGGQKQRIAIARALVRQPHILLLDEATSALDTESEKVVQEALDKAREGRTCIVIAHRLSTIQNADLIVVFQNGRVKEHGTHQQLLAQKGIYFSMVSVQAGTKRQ", "assay": "qHTS for characterization and localization of zebrafish homologs of the human ABCB1 multidrug transporter: P-gp overexpressing MDR-19 cells", "excerpt": "The zebrafish has emerged as a potential model to study the blood-brain barrier (BBB) given its similarities with mammalian systems. However, little information has been available with regard to homologous ATP-binding cassette transporters expressed at the zebrafish BBB. Two transporters that are highly expressed at the human BBB are P-glycoprotein (P-gp, encoded by the ABCB1 gene) and ABCG2 (encoded by the ABCG2 gene). In this study, we focus on characterization of P-gp homologs in the zebrafish, which has two genes that are homologous to human ABCB1 - abcb4 and abcb5. We generated stably-transfected cell lines to determine their substrate specificities. […] Zebrafish abcb4 also colocalized with claudin 5 expression in brain endothelial cells.\nA high-throughput screen was performed as previously described on empty vector transfected cells, P-gp-overexpressing MDR-19 cells and cells transfected with full-length zebrafish abcb4 (ZF Abcb4) or abcb5 (ZF Abcb5). Briefly, cells were plated into 1536-well plates at a density of 500 cells/well in 5 uL media. […] CellTiter-Glo reagent (Promega) was dispensed into the wells, incubated for 5 min and luminescence was read on a ViewLux instrument (Perkin-Elmer). […]", "note": "Records with an inconclusive call do not appear. A call without a number means that no potency is given here. The source made the active and inactive calls. The call rests on the fitted dose curve; in most records, active means well fitted inhibition curve with a large enough effect; inconclusive means small, poorly fitted or top-dose-only effect; inactive means flat fitted curve, though single readings scatter. *1 amine or outer side, *2 acyl side, *3 side chain or, on linkers, in order; H or OH if unused. Where a SMILES comes first, the peptide text is derived from it. [ ]: non-standard residue; d: D form. X1 = O=C([C@@H](CC(O)CCl)O[*:1])[*:2]; aIle = CC[C@@H](C)[C@H](N)C(=O)O; NMeV = CN[C@H](C(=O)O)C(C)C; NMeA = CN[C@@H](C)C(=O)O; βAla = NCCC(=O)O"}
{"molecule": "CC[C@@H](C)[C@@H]1NC(=O)[C@@H]2CCCN2C(=O)[C@@H](CC(O)CCl)OC(=O)CCNC(=O)[C@H](C)N(C)C(=O)[C@H](C(C)C)N(C)C1=O", "note": "(some centres not stated) (cyclo([NMeA][βAla][X1]P[aIle][NMeV]))", "values": [{"measurement": "Potency", "result": "inactive"}]}
{"molecule": "C[C@@H]1[C@@H](CC(C[C@H]2O[C@@H]3O[C@]4(C)CC[C@@H]5[C@H](C)CC[C@@H]([C@H]2C)[C@@]35OO4)C[S+](=O)([O-])c2ccc(COC(=O)N(C)C)cc2)O[C@@H]2O[C@]3(C)CC[C@H]4[C@H](C)CC[C@@H]1[C@@]24OO3", "note": "(some centres not stated)", "values": [{"measurement": "Potency", "result": "1320 nM (active)"}]}
